# Measurements from PubChem BioAssay AID504339 (National Center for Advancing Translational Sciences (NCATS), 2011).
# Hit rate of the full screen: of about 390,000 compounds, about 17,000 (4.4%) were called active. Inconclusive results (about 8%) are left out. Calls come from the whole dose curve; as a rule, active = well fitted inhibition curve with a large enough effect; inconclusive = small, poorly fitted or top-dose-only effect; inactive = no such curve, though single readings can be large or run the other way. The list comes from a sample in which actives are over-represented; it also holds similar structures and randomly drawn compounds.
# Target: Lysine-specific demethylase 4A (Homo sapiens) (UniProt O75164)
# Sequence (O75164 whole entry, looked up, the tested form may be a part): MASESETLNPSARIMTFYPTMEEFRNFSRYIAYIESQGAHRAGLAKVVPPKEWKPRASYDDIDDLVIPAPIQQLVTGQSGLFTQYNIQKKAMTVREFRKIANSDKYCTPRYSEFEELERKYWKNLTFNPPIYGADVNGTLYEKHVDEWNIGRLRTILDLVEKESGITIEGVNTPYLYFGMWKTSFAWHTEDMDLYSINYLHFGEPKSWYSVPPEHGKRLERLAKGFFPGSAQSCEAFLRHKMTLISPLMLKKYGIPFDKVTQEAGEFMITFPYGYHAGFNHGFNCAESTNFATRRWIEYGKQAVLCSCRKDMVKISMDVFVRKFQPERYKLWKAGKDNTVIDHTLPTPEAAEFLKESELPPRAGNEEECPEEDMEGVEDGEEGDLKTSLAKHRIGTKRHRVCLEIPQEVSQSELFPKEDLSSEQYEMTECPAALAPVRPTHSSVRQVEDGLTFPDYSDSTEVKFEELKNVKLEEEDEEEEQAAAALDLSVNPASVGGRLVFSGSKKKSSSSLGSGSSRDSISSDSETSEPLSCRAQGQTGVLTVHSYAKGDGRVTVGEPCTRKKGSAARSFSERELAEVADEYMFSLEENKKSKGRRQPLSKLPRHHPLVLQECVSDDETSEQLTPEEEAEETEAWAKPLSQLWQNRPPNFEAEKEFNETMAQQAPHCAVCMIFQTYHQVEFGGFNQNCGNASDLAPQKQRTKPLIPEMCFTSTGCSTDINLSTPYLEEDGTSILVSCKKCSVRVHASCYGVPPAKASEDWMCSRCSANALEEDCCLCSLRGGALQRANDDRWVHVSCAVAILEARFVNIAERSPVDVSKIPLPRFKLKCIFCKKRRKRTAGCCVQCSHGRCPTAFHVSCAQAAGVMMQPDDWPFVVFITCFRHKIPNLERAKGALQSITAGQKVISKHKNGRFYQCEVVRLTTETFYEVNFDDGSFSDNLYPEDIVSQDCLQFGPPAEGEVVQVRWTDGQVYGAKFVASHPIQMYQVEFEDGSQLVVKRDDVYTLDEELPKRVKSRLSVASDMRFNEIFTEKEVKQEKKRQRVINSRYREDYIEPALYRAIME
# Experiment: qHTS Assay for Inhibitors of JMJD2A-Tudor Domain; note: nearly all actives have a fitted effect of over 50% in size
# Settings: AlphaScreen JMJD2A-Tudor / H3K4me3 peptide binding; series mostly up to 114 µM; activity change, negative = inhibition: at the top concentration
# Source text: JMJD2A is a jumonji-domain-containing lysine demethylase that uses Fe(II) together with 2-OG to effect oxidative demethylation of histones. Methylation is one of many […] modification that affect epigenetic transcription. […] It is proposed that the functions of JmjD2A binding to the histones, is to maintain marks after they are installed and to spread the modifications by […], establishing a self-propagating cycle for rapid methylation over a large area of chromatin. […] Thus, small molecule targeting of the JMJD2A-tudor domain interaction with its target methylhistone mark is expected to enable sophisticated experiments probing the fine regulatory pathways leading to selective demethylation of a given methyllysine locus based on the methylation state of adjacent histone marks. A quantitative high throughput AlphaScreen has been developed to identify small molecule inhibitors based on a protocol published by NCGC and SGC [4].
# Although AlphaScreen has significant advantages with its utility in a variety of epigenetic target assays, the primary screening data provided in this deposition should be used with caution due to the prevalence of screening artifacts. The top compound concentration tested was high (>100uM) in this assay, which increases number of actives and potential artifacts. An AlphaScreen counterscreen is highly recommended to be run against any putative actives to eliminate non-specific artifacts. Alternatively, one can use other AlphaScreen assays in PubChem to filter out promiscuous hits.
# [1] Lee, J. et al. Distinct binding modes specify the recognition of methylated histone H3K4 and H4K20 by JMJD2A-tudor. Nat Struct Mol Biol. 15(1); 109-11. 2008. PMID: 18084306
# [2] Yasgar, et al. Compound Management for Quantitative High-Throughput Screening. JALA. 2008 Apr;13(2):79-89. PMID: 18496600
# [3] Inglese, et al. Quantitative high-throughput screening: a titration-based approach that efficiently identifies biological activities in large chemical libraries. Proc Natl Acad Sci. 1;103(31):11473-8. 2006. PMID: 16864780
# [4] Quinn et al. A homogeneous method for investigation of methyl-dependent protein-protein interactions in epigenetics. Nucleic Acids Res., 38(2):e11. 2010. PMID: […]
# [5] Baell,Holloway. New substructure filters for removal of pan assay interference compounds (PAINS) from screening libraries and for their exclusion in bioassays. J Med Chem. 53(7):2719-40. 2010. PMID: 20131845
# NIH Molecular Libraries Probe Production Network [MLPCN]
# NIH Chemical Genomics Center [NCGC]
# Structural Genomics Consortium (SGC)
# To each well of a 1,536w plate, 2ul of JMJD2A-Tudor (final 100nM) and 1ul biotinylated histone peptide methylated at Lys4 [b-H3(1-18)K4me3] (final 50nM) were added in 1x PBS buffer, pH 7.4, containing 0.01% Tween-20, using a nanoliter dispenser. Formation of a protein-peptide complex proceeded at room temperature for 30 min. A Kalypsys pin-tool transferred 23nl of library compound solution in DMSO to each well. Following a 30 min incubation of the protein-peptide complex with compounds at room temperature, a mixture of 40 µg/mL each streptavidin-coated donor and nickel chelate acceptor AlphaScreen beads (final 10 µg/mL) was added in a 1ul dispense for a final volume of 4ul, followed by a brief centrifugation (1000 rpm, 1 min). Plates were incubated protected from the light for 20 min at room temperature. Microplates were then read on an EnVision multilabel plate reader using the 1,536 plate HTS AlphaScreen aperture (excitation time 80 ms, measurement time 240 ms).
# % is set by controls: 0 for no effect and ±100 for the full control effect; potency is the fitted concentration of half-maximal effect.
Compound,"activity change, negative = inhibition",Potency
Cc1cc(Cl)ccc1OCC(=O)N(Cc1ccc(N(C)C)cc1)C1CCS(=O)(=O)C1 (centres undefined),–,50.1 µM (active)
O=S(=O)(NCCc1ccccc1)c1ccccc1,-11.6% (inactive),–
Cc1c(NC(=O)Nc2ccc(F)c(Cl)c2)c(=O)n(-c2ccccc2)n1C,11.3% (inactive),–
O=C(NCCCn1ccnc1)c1ccccc1F,-17.2% (inactive),–
CCCCCCSc1ccc([C@@H]2[C@H]3C(=O)N(CC)C(=O)[C@H]3[C@]3(C(=O)OC)CCCCN23)cc1,-7.64% (inactive),–
Cc1ccc(S(=O)(=O)N(Cc2nc(-c3ccc(Cl)cc3)no2)C2CCCCC2)cc1,13.2% (inactive),–
CCc1c(C)nc(N2CCN(Cc3ccccc3)CC2)[nH]c1=O,-6.58% (inactive),–
Cc1ccc(-n2c(=O)c3cccnc3n2CC(=O)NCc2ccc(F)cc2)cc1C,3.75% (inactive),–
COc1ccccc1OCCCn1c(-c2ccc(Cl)cc2)nc2ccccc2c1=O,19% (inactive),–
COC(=O)C(C)C1Sc2ccccc2NC1=O (centres undefined),0.685% (inactive),–
Cc1cccc(C)c1-n1c(C)cc(/C=C2\C(=O)NN(c3ccccc3)C2=O)c1C,–,22.4 µM (active)
O=C(CSc1nnnn1C1CCCC1)N1CCCCC1,2.05% (inactive),–
CC(C)c1cc(N=O)cc(C(C)C)c1O,-24.3% (inactive),–
C=CCn1c(SCC(=O)NC)nnc1C12CC3CC(CC(C3)C1)C2,-8.9% (inactive),–
COc1cccc(-n2c(=O)c3c(C)c(C(=O)N(C)C)sc3n(Cc3cccc(C)c3)c2=O)c1,-16.7% (inactive),–
O=C(O)CSC(NC(=O)c1cccnc1)(C(F)(F)F)C(F)(F)F,–,89.1 µM (active)
O=C1CC[C@@H]2CC3(C[C@@H]4CCN1[C@H]24)Nc1cc([N+](=O)[O-])ccc1NC3=NC1CCCCC1 (some centres undefined),-30.6% (inactive),–
Cc1ccc(-c2nc3ccccn3c2Nc2c(C)cccc2C)o1,–,50.1 µM (active)
COc1ccc(-c2c3c(=O)n(C)c(=O)n(C)c3c3c(C)nc4ccccc4n23)cc1,-2.41% (inactive),–
O=C(COC(=O)CSc1ccccc1)Nc1ccc(F)cc1F,5.56% (inactive),–
COc1ccccc1CNC(=O)c1ccc(-n2c(C)cc3c2CCCC3)cc1,-28.7% (inactive),–
O=C(COC(=O)Cc1ccc(F)cc1)Nc1cc(S(=O)(=O)N2CCOCC2)ccc1N1CCCC1,-18.7% (inactive),–
CC(C)=CCc1ccc(O)c(=O)cc1C(C)C,–,56.2 µM (active)
Cc1nc2nc(NCc3cccc(Br)c3)[nH]n2c(=O)c1Cc1ccccc1,-9.38% (inactive),–
COc1cccc2cc(-c3cc(=O)oc4cc(C)c(O)cc34)oc12,-21.7% (inactive),–
CCOC(=O)c1ccc(NC(=S)N2CCCC2)cc1,-7.88% (inactive),–
O=C(C1CCN(Cc2ccc(Cl)cc2)CC1)N1CCN(Cc2ccc3c(c2)OCO3)CC1,–,2.51 µM (active)
Cc1cc2nc(-c3ccc(NC(=O)c4cc5ccccc5o4)cc3)oc2cc1C,-8.17% (inactive),–
COc1cc(CNCc2cccs2)cc(Br)c1OC,-0.752% (inactive),–
